Data from ChEMBL document CHEMBL2218924, “A broad activity screen in support of a chemogenomic map for kinase signalling research and drug discovery” (Biochem J, 2013).

How the values were obtained:
[1] = molecular target: T1, Serine/threonine-protein kinase BRSK1 (Homo sapiens) (UniProt Q8TDC3); conditions: at 1 µM
T1 sequence (whole entry): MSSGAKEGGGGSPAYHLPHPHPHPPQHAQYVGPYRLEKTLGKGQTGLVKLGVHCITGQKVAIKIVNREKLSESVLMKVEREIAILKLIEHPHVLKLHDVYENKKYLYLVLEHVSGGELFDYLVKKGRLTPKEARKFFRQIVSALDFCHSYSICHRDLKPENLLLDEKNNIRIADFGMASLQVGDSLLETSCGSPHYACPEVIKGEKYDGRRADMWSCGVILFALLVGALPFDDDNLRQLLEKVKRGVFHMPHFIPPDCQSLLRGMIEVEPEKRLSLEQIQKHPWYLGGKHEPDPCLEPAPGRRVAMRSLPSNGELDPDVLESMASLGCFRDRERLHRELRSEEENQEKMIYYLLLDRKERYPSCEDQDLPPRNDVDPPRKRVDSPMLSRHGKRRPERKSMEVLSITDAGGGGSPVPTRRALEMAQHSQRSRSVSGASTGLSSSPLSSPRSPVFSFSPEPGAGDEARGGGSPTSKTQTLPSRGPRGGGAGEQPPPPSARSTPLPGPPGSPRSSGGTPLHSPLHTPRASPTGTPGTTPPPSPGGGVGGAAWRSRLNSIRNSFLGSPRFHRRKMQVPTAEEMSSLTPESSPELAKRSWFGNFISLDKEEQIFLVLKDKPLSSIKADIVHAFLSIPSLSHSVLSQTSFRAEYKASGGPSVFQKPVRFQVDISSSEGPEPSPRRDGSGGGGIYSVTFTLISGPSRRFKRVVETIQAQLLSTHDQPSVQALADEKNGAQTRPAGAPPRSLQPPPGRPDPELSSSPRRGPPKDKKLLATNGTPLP

[2] = molecular target: T1, Serine/threonine-protein kinase BRSK1 (Homo sapiens); conditions: at 10 µM
[3] = molecular target: T2, Serine/threonine-protein kinase BRSK2 (Homo sapiens) (UniProt Q8IWQ3); conditions: at 1 µM
T2 sequence (whole entry): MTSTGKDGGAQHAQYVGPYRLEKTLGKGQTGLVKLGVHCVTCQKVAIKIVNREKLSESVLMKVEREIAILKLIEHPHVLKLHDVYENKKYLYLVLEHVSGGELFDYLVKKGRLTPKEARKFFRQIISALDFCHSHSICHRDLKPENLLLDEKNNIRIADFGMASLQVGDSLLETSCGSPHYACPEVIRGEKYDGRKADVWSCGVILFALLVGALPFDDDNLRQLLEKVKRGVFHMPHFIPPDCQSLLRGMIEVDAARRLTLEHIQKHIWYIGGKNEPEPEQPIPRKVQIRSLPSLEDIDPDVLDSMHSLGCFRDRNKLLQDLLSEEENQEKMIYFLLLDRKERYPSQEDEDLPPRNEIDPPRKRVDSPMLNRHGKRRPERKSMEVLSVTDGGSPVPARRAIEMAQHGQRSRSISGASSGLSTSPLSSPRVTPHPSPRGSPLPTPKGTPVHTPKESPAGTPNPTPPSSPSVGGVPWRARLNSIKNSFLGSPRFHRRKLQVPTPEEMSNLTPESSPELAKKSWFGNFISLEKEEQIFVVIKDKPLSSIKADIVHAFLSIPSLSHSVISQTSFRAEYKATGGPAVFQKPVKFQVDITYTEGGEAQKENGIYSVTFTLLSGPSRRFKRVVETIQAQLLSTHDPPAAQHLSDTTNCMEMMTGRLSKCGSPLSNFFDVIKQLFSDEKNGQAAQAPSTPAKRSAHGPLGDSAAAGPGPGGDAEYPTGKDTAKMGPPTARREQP

[4] = molecular target: T2, Serine/threonine-protein kinase BRSK2 (Homo sapiens); conditions: at 10 µM
[5] = molecular target: T3, Cyclin-dependent kinase 1/cyclin B1 (Homo sapiens) (UniProt P06493+P14635); conditions: at 1 µM
[6] = molecular target: T3, Cyclin-dependent kinase 1/cyclin B1 (Homo sapiens); conditions: at 10 µM
[7] = molecular target: T4, Cyclin-dependent kinase 2/cyclin A (Homo sapiens) (UniProt P24941+P20248+P78396); conditions: at 1 µM
[8] = molecular target: T4, Cyclin-dependent kinase 2/cyclin A (Homo sapiens); conditions: at 10 µM
[9] = molecular target: T5, Cyclin-dependent kinase 2/cyclin E (Homo sapiens) (UniProt P24864+P24941+O96020); conditions: at 1 µM
[10] = molecular target: T5, Cyclin-dependent kinase 2/cyclin E (Homo sapiens); conditions: at 10 µM
[11] = molecular target: T6, CDK3/cyclin E (Homo sapiens) (UniProt P24864+O96020+Q00526); conditions: at 1 µM
[12] = molecular target: T6, CDK3/cyclin E (Homo sapiens); conditions: at 10 µM
[13] = molecular target: T7, Cyclin-dependent kinase 5/CDK5 activator 1 (Homo sapiens) (UniProt Q00535+Q15078); conditions: at 1 µM
[14] = molecular target: T7, Cyclin-dependent kinase 5/CDK5 activator 1 (Homo sapiens); conditions: at 10 µM
[15] = molecular target: T7, Cyclin-dependent kinase 5/CDK5 activator 1 (Homo sapiens); conditions: at 1 µM; remark: listed apart in the source
[16] = molecular target: T7, Cyclin-dependent kinase 5/CDK5 activator 1 (Homo sapiens); conditions: at 10 µM; remark: listed apart in the source
[17] = molecular target: T8, CDK6/cyclin D3 (Homo sapiens) (UniProt P30281+Q00534); conditions: at 1 µM
[18] = molecular target: T8, CDK6/cyclin D3 (Homo sapiens); conditions: at 10 µM
[19] = molecular target: T9, Cyclin-dependent kinase 7/ cyclin H (Homo sapiens) (UniProt P51946+P50613); conditions: at 1 µM
[20] = molecular target: T9, Cyclin-dependent kinase 7/ cyclin H (Homo sapiens); conditions: at 10 µM

T6 sequence (O96020 whole entry, looked up): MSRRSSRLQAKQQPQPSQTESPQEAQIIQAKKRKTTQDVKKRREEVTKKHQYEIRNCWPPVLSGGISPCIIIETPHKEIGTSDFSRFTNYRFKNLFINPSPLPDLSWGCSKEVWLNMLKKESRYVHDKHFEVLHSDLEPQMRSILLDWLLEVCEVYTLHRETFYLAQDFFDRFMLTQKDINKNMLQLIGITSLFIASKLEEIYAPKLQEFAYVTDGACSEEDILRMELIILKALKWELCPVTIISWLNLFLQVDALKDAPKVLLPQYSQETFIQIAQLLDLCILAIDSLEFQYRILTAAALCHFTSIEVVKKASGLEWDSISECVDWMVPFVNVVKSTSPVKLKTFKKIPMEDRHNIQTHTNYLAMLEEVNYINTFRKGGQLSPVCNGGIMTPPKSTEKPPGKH
T6 sequence (P24864 whole entry, looked up): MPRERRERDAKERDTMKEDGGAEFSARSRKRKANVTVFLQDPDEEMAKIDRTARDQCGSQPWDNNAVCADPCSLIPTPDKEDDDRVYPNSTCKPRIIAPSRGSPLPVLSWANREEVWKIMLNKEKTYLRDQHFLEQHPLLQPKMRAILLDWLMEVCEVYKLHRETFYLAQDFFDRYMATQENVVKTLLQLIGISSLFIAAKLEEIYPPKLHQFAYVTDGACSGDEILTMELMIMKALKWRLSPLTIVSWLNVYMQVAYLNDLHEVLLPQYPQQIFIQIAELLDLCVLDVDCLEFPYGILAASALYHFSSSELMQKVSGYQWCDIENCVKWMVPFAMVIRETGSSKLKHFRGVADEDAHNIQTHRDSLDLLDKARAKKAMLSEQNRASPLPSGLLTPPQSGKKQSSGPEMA
T6 sequence (Q00526 whole entry, looked up): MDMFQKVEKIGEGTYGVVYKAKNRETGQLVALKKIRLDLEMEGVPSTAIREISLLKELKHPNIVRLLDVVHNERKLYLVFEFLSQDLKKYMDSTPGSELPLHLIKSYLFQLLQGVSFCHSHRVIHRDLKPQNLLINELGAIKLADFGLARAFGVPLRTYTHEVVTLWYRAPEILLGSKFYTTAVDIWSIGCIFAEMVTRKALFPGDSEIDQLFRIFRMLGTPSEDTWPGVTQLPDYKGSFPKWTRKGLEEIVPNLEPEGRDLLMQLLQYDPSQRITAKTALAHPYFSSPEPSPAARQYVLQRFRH
T3 sequence (P06493 whole entry, looked up): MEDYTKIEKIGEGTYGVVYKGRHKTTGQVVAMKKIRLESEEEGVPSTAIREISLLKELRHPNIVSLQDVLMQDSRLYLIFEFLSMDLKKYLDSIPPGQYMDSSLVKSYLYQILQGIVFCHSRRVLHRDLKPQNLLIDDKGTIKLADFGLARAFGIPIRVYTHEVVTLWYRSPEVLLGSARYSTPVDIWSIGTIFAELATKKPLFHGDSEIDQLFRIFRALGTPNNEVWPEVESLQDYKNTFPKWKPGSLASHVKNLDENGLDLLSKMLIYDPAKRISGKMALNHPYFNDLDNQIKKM
T3 sequence (P14635 whole entry, looked up): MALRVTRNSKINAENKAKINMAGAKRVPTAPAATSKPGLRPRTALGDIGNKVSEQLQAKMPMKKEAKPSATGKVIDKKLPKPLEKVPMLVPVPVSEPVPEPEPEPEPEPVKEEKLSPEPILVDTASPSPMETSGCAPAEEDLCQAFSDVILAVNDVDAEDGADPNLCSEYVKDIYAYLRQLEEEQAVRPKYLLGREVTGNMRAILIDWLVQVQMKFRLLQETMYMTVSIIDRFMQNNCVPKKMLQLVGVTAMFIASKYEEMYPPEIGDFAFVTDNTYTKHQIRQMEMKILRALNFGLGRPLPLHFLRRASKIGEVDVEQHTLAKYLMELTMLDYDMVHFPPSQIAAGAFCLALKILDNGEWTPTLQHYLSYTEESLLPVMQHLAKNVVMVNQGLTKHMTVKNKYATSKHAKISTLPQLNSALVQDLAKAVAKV
T7 sequence (Q00535 whole entry): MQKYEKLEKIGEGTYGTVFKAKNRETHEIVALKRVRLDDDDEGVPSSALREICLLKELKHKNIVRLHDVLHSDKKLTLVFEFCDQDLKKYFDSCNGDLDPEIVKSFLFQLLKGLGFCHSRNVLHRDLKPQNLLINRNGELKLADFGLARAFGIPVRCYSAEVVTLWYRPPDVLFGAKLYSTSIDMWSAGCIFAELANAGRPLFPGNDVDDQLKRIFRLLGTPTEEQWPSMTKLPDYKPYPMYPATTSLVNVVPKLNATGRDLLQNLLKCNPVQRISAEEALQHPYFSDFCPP
T7 sequence (Q15078 99-307 partner limits assumed): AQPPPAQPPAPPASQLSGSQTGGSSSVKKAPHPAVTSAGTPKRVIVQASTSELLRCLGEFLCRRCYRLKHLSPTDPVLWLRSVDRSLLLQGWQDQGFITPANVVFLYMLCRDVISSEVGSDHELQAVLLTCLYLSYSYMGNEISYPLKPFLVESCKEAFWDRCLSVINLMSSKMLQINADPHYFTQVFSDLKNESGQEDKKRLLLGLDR

Cc1nc(-c2ccccc2)c(-c2ccncc2)o1
residual activity [1]: 103% | residual activity [2]: 85% | residual activity [3]: 120% | residual activity [4]: 96% | residual activity [5]: 104% | residual activity [6]: 92% | residual activity [7]: 97% | residual activity [8]: 92% | residual activity [9]: 104% | residual activity [10]: 95% | residual activity [11]: 92% | residual activity [12]: 91% | residual activity [13]: 96% | residual activity [14]: 94% | residual activity [15]: 129% | residual activity [16]: 93% | residual activity [17]: 110% | residual activity [18]: 86% | residual activity [19]: 105% | residual activity [20]: 96%

COc1cc2ncnc(Nc3ccc(Oc4ccccc4)cc3)c2cc1OC
residual activity [1]: 55% | residual activity [2]: 60% | residual activity [3]: 89% | residual activity [4]: 102% | residual activity [5]: 99% | residual activity [6]: 102% | residual activity [7]: 130% | residual activity [8]: 101% | residual activity [9]: 106% | residual activity [10]: 106% | residual activity [11]: 94% | residual activity [12]: 91% | residual activity [13]: 108% | residual activity [14]: 92% | residual activity [15]: 98% | residual activity [16]: 109% | residual activity [17]: 101% | residual activity [18]: 92% | residual activity [19]: 98% | residual activity [20]: 100%

CCOc1cc2ncnc(Nc3cccc(Br)c3)c2cc1OCC
residual activity [1]: 12% | residual activity [2]: 15% | residual activity [3]: 95% | residual activity [4]: 60% | residual activity [5]: 93% | residual activity [6]: 89% | residual activity [7]: 136% | residual activity [8]: 89% | residual activity [9]: 92% | residual activity [10]: 79% | residual activity [11]: 103% | residual activity [12]: 87% | residual activity [13]: 105% | residual activity [14]: 97% | residual activity [15]: 95% | residual activity [16]: 81% | residual activity [17]: 96% | residual activity [18]: 88% | residual activity [19]: 86% | residual activity [20]: 84%

O=C(Nc1cccc(Nc2nccc(Nc3cccc(C(F)(F)F)c3)n2)c1)C1CC1
residual activity [1]: 26% | residual activity [2]: 27% | residual activity [3]: 93% | residual activity [4]: 40% | residual activity [5]: 96% | residual activity [6]: 102% | residual activity [7]: 127% | residual activity [8]: 93% | residual activity [9]: 94% | residual activity [10]: 97% | residual activity [11]: 98% | residual activity [12]: 72% | residual activity [13]: 94% | residual activity [14]: 98% | residual activity [15]: 107% | residual activity [16]: 98% | residual activity [17]: 102% | residual activity [18]: 39% | residual activity [19]: 92% | residual activity [20]: 86%

Cc1ccc(NC2=CC(=O)c3sc(C)nc3C2=O)cc1
residual activity [1]: 101% | residual activity [2]: 105% | residual activity [3]: 110% | residual activity [4]: 97% | residual activity [5]: 101% | residual activity [6]: 106% | residual activity [7]: 91% | residual activity [8]: 91% | residual activity [9]: 97% | residual activity [10]: 91% | residual activity [11]: 92% | residual activity [12]: 95% | residual activity [13]: 102% | residual activity [14]: 97% | residual activity [15]: 107% | residual activity [16]: 87% | residual activity [17]: 91% | residual activity [18]: 85% | residual activity [19]: 97% | residual activity [20]: 85%

Nc1n[nH]c2nnc(-c3c(-c4ccccc4)nn4ccccc34)cc12
residual activity [1]: 92% | residual activity [2]: 70% | residual activity [3]: 103% | residual activity [4]: 96% | residual activity [5]: 107% | residual activity [6]: 99% | residual activity [7]: 92% | residual activity [8]: 90% | residual activity [9]: 93% | residual activity [10]: 96% | residual activity [11]: 90% | residual activity [12]: 90% | residual activity [13]: 95% | residual activity [14]: 99% | residual activity [15]: 112% | residual activity [16]: 79% | residual activity [17]: 81% | residual activity [18]: 43% | residual activity [19]: 106% | residual activity [20]: 89%

COc1ccc(C(=O)Nc2sc3c(c2C(N)=O)CCCC3)cc1OC
residual activity [1]: 93% | residual activity [2]: 96% | residual activity [3]: 105% | residual activity [4]: 103% | residual activity [5]: 98% | residual activity [6]: 93% | residual activity [7]: 134% | residual activity [8]: 91% | residual activity [9]: 106% | residual activity [10]: 97% | residual activity [11]: 101% | residual activity [12]: 92% | residual activity [13]: 101% | residual activity [14]: 108% | residual activity [15]: 85% | residual activity [16]: 88% | residual activity [17]: 94% | residual activity [18]: 94% | residual activity [19]: 71% | residual activity [20]: 114%
